{"source": "the supplement of paper PMC9446081", "note": "The whole screen tested about 39,000 compounds, of which about 220 (0.56%) showed activity. Many of the other results were omitted from the sample, so actives are more common in it than they were. A number with no mark means an inactive call.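 Also: Wild-type cells incubated without shaking, value is the mean of two biological replicates.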"}
{"test_system": "Escherichia coli K-12 BW25113", "assay": "relative growth (OD600 normalised to plate interquartile mean) (fraction); higher = less growth inhibition, active = 0.2 or less", "details": "50 µM; LB; incubation time: overnight (16-24 h)"}
{"compound": "C[C@H]1CN([C@@H](C)CO)C(=O)c2c(c3ccccc3n2C)-c2ccccc2CO[C@@H]1CN(C)Cc1cccc(F)c1", "relative growth": 0.962}
{"compound": "CC[C@@H]1OC(=O)[C@@H](C)[C@H](O[C@H]2C[C@@](C)(OC)[C@@H](O)[C@H](C)O2)[C@@H](C)[C@H](O)[C@@](C)(O[C@@H]2O[C@H](C)C[C@H](N(C)C)[C@H]2O)C[C@H](C)C(=O)[C@@H](C)[C@H](O)[C@@]1(C)O", "relative growth": 0.427}
{"compound": "CC1CN(c2c(F)c(N)c3c(=O)c(C(=O)O)cn(C4CC4)c3c2F)CC(C)N1", "note": "(stereo unspecified)", "relative growth": "0.0495 (active)"}
{"compound": "CO[C@@H]1CN(C)C(=O)c2cc(NC(=O)c3ccc(F)cc3)ccc2OC[C@@H](C)N(C(=O)CN(C)C)C[C@H]1C", "relative growth": 0.988}
{"compound": "C=CCOC(=O)[C@H]1[C@@H]2C(=O)O[C@@H](c3ccccc3)[C@@H](c3ccccc3)N2[C@@H](c2ccc(OCCOC(=O)NCCCCCC(=O)NO)cc2)[C@@]12C(=O)Nc1ccc(I)cc12", "relative growth": 0.993}
{"compound": "COCCCNC(=O)[C@@H]1c2ccccc2C(=O)N(Cc2cc(C(F)(F)F)cc(C(F)(F)F)c2)[C@H]1c1ccc(CO)cc1", "relative growth": 0.859}
{"compound": "C[C@H]1CCCCO[C@H](CN(C)S(=O)(=O)c2cn(C)cn2)[C@@H](C)CN([C@@H](C)CO)C(=O)c2cc(NS(=O)(=O)c3cn(C)cn3)ccc2O1", "relative growth": 0.995}
{"compound": "C/C=C/c1ccc2c(c1)O[C@@H](CN(C)C(=O)c1ccc3c(c1)OCO3)[C@@H](C)CN([C@H](C)CO)S2(=O)=O", "relative growth": 1.01}
{"compound": "C[C@@H]1CN([C@@H](C)CO)C(=O)c2cc(-c3ccc(C(=O)N(C)C)cc3)cnc2O[C@H]1CN(C)C(=O)c1cccnc1", "relative growth": 1.03}
{"compound": "COc1ccc(NC(=O)Nc2ccc3c(c2)CC(=O)N([C@H](C)CO)C[C@@H](C)[C@@H](CN(C)S(=O)(=O)c2c(C)noc2C)O3)cc1", "relative growth": 0.969}
{"compound": "CO/N=C1\\CN(c2nc3c(cc2F)c(=O)c(C(=O)O)cn3C2CC2)C[C@@H]1CN", "relative growth": "0.154 (active)"}
{"compound": "Cc1cc(C(C)(C)CC(C)(C)C)ccc1OCCOCC[N+](C)(C)Cc1ccccc1.[Cl-]", "relative growth": "0.0463 (active)"}
{"compound": "C[C@H]1CN([C@@H](C)CO)C(=O)c2cc(NC(=O)C3CC3)ccc2O[C@@H]1CN(C)S(=O)(=O)c1cn(C)cn1", "relative growth": 0.941}
{"compound": "NC[C@H]1O[C@H](O[C@H]2[C@H](O[C@@H]3O[C@H](CO)[C@@H](O)[C@H]3O)[C@@H](O)[C@H](N)C[C@@H]2N)[C@H](N)[C@@H](O)[C@@H]1O", "relative growth": 0.515}
{"compound": "Cc1ccc(S(=O)(=O)N(C)C[C@H]2OCCCC[C@@H](C)Oc3ccc(NC(=O)Nc4c(C)noc4C)cc3C(=O)N([C@@H](C)CO)C[C@@H]2C)cc1", "relative growth": 0.961}
{"compound": "Cc1noc(C)c1S(=O)(=O)N(C)C[C@H]1Oc2c(NC(=O)C3CCCCC3)cccc2C(=O)N([C@@H](C)CO)C[C@H]1C", "relative growth": 1.01}
{"compound": "CO/N=C(\\C(=O)N[C@@H]1C(=O)N2C(C(=O)O)=C(C[n+]3ccn4ncccc43)CS[C@H]12)c1nsc(N)n1", "relative growth": "0.0425 (active)"}
{"compound": "C[C@@H]1CN([C@@H](C)CO)C(=O)Cc2cc(NC(=O)Cn3cnnn3)ccc2O[C@H]1CN(C)C(=O)Nc1ccc(C(F)(F)F)cc1", "relative growth": 0.993}
{"compound": "C[C@@H]1CCCCO[C@@H](CN(C)S(=O)(=O)c2ccccc2)[C@@H](C)CN([C@H](C)CO)C(=O)c2cc(NC(=O)C3CCCCC3)ccc2O1", "relative growth": 1.01}
{"compound": "COc1ccccc1CNC(=O)C[C@@H]1C[C@@H]2c3cc(NC(=O)NC4CCCC4)ccc3O[C@@H]2[C@H](CO)O1", "relative growth": 0.983}
{"compound": "COc1ccc(NC(=O)N(C)C[C@@H]2Oc3ccc(NC(=O)Nc4ccc(C(F)(F)F)cc4)cc3C(=O)N([C@@H](C)CO)C[C@H]2C)cc1", "relative growth": 1.03}
{"compound": "Cc1noc(C)c1NC(=O)Nc1ccc2c(c1)C(=O)N([C@H](C)CO)C[C@H](C)[C@@H](CN(C)C(=O)Nc1ccc(F)cc1)OCCCC[C@@H](C)O2", "relative growth": 0.985}
{"compound": "CNC1C(O)C(NC)C2OC3(O)C(=O)CC(C)OC3OC2C1O.Cl.Cl", "note": "(stereo unspecified)", "relative growth": "0.048 (active)"}
{"compound": "COc1ccc(CN(C)C[C@H]2OCCCC[C@H](C)Oc3ccc(NS(=O)(=O)c4ccc(C)cc4)cc3C(=O)N([C@H](C)CO)C[C@@H]2C)cc1", "relative growth": 1}
{"compound": "Cc1noc(C)c1S(=O)(=O)Nc1ccc2c(c1)C(=O)N([C@H](C)CO)C[C@@H](C)[C@H](CN(C)S(=O)(=O)c1ccc(Cl)cc1)O2", "relative growth": 1}
{"compound": "Nc1ncn([C@@H]2C[C@H](O)[C@@H](CO)O2)c(=O)n1", "relative growth": 0.907}
{"compound": "CCCCCOc1ccc(-c2cc(-c3ccc(C(=O)N[C@H]4C[C@@H](O)[C@@H](O)NC(=O)[C@H]5[C@@H](O)[C@@H](C)CN5C(=O)[C@H]([C@@H](O)CC(N)=O)NC(=O)[C@H]([C@@H](O)[C@@H](O)c5ccc(O)c(OS(=O)(=O)O)c5)NC(=O)[C@H]5C[C@@H](O)CN5C(=O)[C@H]([C@@H](C)O)NC4=O)cc3)no2)cc1", "relative growth": 0.952}
{"compound": "CCCC[P+](CCCC)(CCCC)Cc1ccc(NC(=O)[C@@H](Cc2ccc3ccccc3c2)N=C(NC2CCCCC2)NC2CCCCC2)cc1", "relative growth": "0.0386 (active)"}
{"compound": "COC1C=COC2(C)Oc3c(C)c(O)c4c(O)c(c5c(nc6cc(C)ccn65)c4c3C2=O)NC(=O)C(C)=CC=CC(C)C(O)C(C)C(O)C(C)C(OC(C)=O)C1C", "note": "(stereo unspecified)", "relative growth": "0.0499 (active)"}
{"compound": "Cc1ccc(S(=O)(=O)N(C)C[C@@H]2OCCCC[C@@H](C)Oc3ccc(NC(=O)Nc4c(C)noc4C)cc3C(=O)N([C@H](C)CO)C[C@@H]2C)cc1", "relative growth": 1}
{"compound": "CC[N+](C)(CC)Cc1ccccc1", "relative growth": 0.993}
{"compound": "CC1=C(C(=O)O)N2C(=O)[C@@H](NC(=O)[C@H](N)c3ccc(O)cc3)[C@H]2SC1", "relative growth": 1.06}
{"compound": "O=C1C[C@]2(c3ccc([N+](=O)[O-])cc3)C(=O)N(C3CC3)c3cc(CO)ccc3[C@H]2N1CC12CC3CC(CC(C3)C1)C2", "relative growth": 1.01}
{"compound": "COc1ccc2c3c(n(c2c1)C)[C@@H](CO)N(C[C@]13CN(C1)C(=O)CN1CCOCC1)C(=O)Nc1ccc(cc1)F", "relative growth": 0.977}
{"compound": "COc1ccc(C2=C(N)C(=O)NC2=O)cc1OC", "relative growth": 0.93}
{"compound": "C[C@H](CO)N1C[C@H](C)[C@H](CN(C)C(=O)Nc2ccc3c(c2)OCO3)OCCCC[C@H](C)Oc2ccc(NC(=O)Cc3ccccc3)cc2C1=O", "relative growth": 0.991}
{"compound": "NCC1OC(OC2C(N)CC(N)C(OC3OC(CO)C(O)C(N)C3O)C2O)C(N)C(O)C1O.O=S(=O)(O)O", "note": "(stereo unspecified)", "relative growth": "0.0483 (active)"}
{"compound": "O=C(O)c1ccc2c(c1)OCO2", "relative growth": 0.853}
{"compound": "CN(C)C1C(O)=C(C(N)=O)C(=O)C2(O)C(O)=C3C(=O)c4c(O)cccc4C(C)(O)C3C(O)C12.Cl", "note": "(stereo unspecified)", "relative growth": "0.0578 (active)"}
{"compound": "CC(=O)O.N=C(N)NN=Cc1c(Cl)cccc1Cl", "relative growth": 0.885}
{"compound": "CON=C1CN(c2nc3c(cc2F)c(=O)c(C(=O)O)cn3C2CC2)CC1CN.CS(=O)(=O)O", "note": "(stereo unspecified)", "relative growth": "0.0419 (active)"}
{"compound": "Cl.Nc1ccn(C2OC(CO)C(O)C2(F)F)c(=O)n1", "note": "(stereo unspecified)", "relative growth": 1.09}
{"compound": "Nc1ccc(/C=C/c2ccccc2)cc1", "relative growth": 0.999}
{"compound": "C[C@H](CO)N1C[C@H](C)[C@@H](CN(C)CC2CC2)Oc2c(NS(=O)(=O)c3cn(C)cn3)cccc2C1=O", "relative growth": 0.999}
{"compound": "COCC1=C(C(=O)OC(C)OC(=O)OC(C)C)N2C(=O)C(NC(=O)C(=NOC)c3csc(N)n3)C2SC1", "note": "(stereo unspecified)", "relative growth": 0.551}
{"compound": "CC1=C(C(=O)O)N2C(=O)[C@@H](NC(=O)[C@@H](N)c3ccc(O)cc3)[C@H]2SC1", "relative growth": 0.999}
{"compound": "Cc1ccc(S(=O)(=O)N(C)C[C@@H]2Oc3ccc(NS(=O)(=O)c4ccc(F)cc4)cc3C(=O)N([C@H](C)CO)C[C@@H]2C)cc1", "relative growth": 1.08}
{"compound": "O=c1[nH]cc(F)c(=O)[nH]1", "relative growth": "0.196 (active)"}
{"compound": "Nc1ccccc1OCc1ccccc1", "relative growth": 0.955}
{"compound": "C[C@@H]1CCCCO[C@H](CN(C)C(=O)Nc2ccc(C(F)(F)F)cc2)[C@@H](C)CN([C@@H](C)CO)C(=O)c2cc(NC(=O)c3ccncc3)ccc2O1", "relative growth": 0.979}
{"compound": "COc1ccc(CN(C)C[C@@H]2Oc3c(NC(=O)Nc4ccc(C(F)(F)F)cc4)cccc3C(=O)N([C@@H](C)CO)C[C@H]2C)cc1", "relative growth": 0.818}
{"compound": "Cc1ccc(-c2ccc3c(c2)O[C@@H](CN(C)Cc2cncnc2)[C@H](C)CN([C@H](C)CO)S3(=O)=O)cc1", "relative growth": 1.01}
{"compound": "C[C@H](CO)N1C[C@H](C)[C@H](CN(C)Cc2ccc(C(=O)O)cc2)Oc2ccc(NC(=O)CCCN(C)C)cc2C1=O", "relative growth": 1.01}
{"compound": "C[C@@H]1CN([C@@H](C)CO)C(=O)c2cc(NS(=O)(=O)c3cn(C)cn3)ccc2O[C@H]1CN(C)S(C)(=O)=O", "relative growth": 1.02}
{"compound": "C[C@H]1[C@H](NC(=O)/C(=N\\OC(C)(C)C(=O)O)c2csc(N)n2)C(=O)N1S(=O)(=O)O", "relative growth": "0.0312 (active)"}
{"compound": "CC1(C)SC2C(NC(=O)Cc3ccccc3)C(=O)N2C1C(=O)[O-].[K+]", "note": "(stereo unspecified)", "relative growth": 0.576}
{"compound": "O=C(C[C@@H]1C[C@@H]2c3cc(NS(=O)(=O)c4ccc(F)cc4)ccc3O[C@@H]2[C@H](CO)O1)NC1CCCC1", "relative growth": 0.992}
{"compound": "C[C@@H]1CN([C@@H](C)CO)C(=O)c2cc(C#Cc3ccc(F)cc3)cnc2O[C@@H]1CN(C)Cc1ccccn1", "relative growth": 0.995}
{"compound": "N#CC1C(=O)NC(=O)N=C1Nc1ccccc1", "note": "(stereo unspecified)", "relative growth": 0.981}
{"compound": "C[C@H](CO)N1C[C@H](C)[C@@H](CN(C)Cc2ccc(Oc3ccccc3)cc2)Oc2c(NC(=O)Nc3ccc(C(F)(F)F)cc3)cccc2C1=O", "relative growth": 0.795}
{"compound": "C[C@H]1CCCCO[C@H](CN(C)C(=O)Cc2ccccc2)[C@@H](C)CN([C@@H](C)CO)C(=O)c2cc(NC(=O)c3ccccc3)ccc2O1", "relative growth": 1.03}
{"compound": "CN[C@H]1CN(c2ccc3c(=O)c(C(=O)O)cn(-c4nccs4)c3n2)C[C@@H]1OC", "relative growth": "0.0372 (active)"}
{"compound": "CC(C)(O/N=C(\\C(=O)N[C@@H]1C(=O)N2C(C(=O)O)=C(C[N+]3(CCNC(=O)c4ccc(O)c(O)c4Cl)CCCC3)CS[C@H]12)c1csc(N)n1)C(=O)O", "relative growth": "0.0469 (active)"}
{"compound": "CN1CCN(C(=O)C[C@@H]2CC[C@@H]3[C@H](COC[C@H](O)CN3C(=O)Nc3ccc4c(c3)OCO4)O2)CC1", "relative growth": 0.974}
{"compound": "C[C@H](CO)N1C[C@H](C)[C@@H](CN(C)C(=O)Nc2cccc3ccccc23)OCCCC[C@H](C)Oc2ccc(NS(C)(=O)=O)cc2C1=O", "relative growth": 1.01}
{"compound": "C[C@@H]1CN([C@H](C)CO)C(=O)c2cc(NC(=O)c3ccncc3)ccc2O[C@@H](C)CCCCO[C@H]1CN(C)Cc1ccc(C(F)(F)F)cc1", "relative growth": 1}
